Hits are enriched below; roughly 21% of the tested compounds scored in any of these assays.
Pf growth 48h = P. falciparum growth inhibition at 48 hours (one generation) | P. falciparum luciferase growth in erythrocytes, 48 h | Potency, µM (highest dose often 28.7 µM), for the others: at the top dose activity change, negative = inhibition, hits mostly inhibitors | actives 5.9% (n = 310,000); note: potency is the fitted concentration of half-maximal effect; % is set by controls: 0 for no effect and ±100 for the full control effect
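Luminescence readout; reporter = integrated firefly luciferase in P. falciparum. RBC culture at 2% hematocrit, 0.1% parasitemia final, 37 C/5% CO2; decreased signal taken as growth inhibition.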
HCV inh = inhibitors of hepatitis C virus infection; Potency, µM (top dose mostly 41.8 µM), for the others: top-dose activity change, negative = inhibition, most hits filed as inhibitors; Huh7.5.1 HCVcc-Cre infection, luciferase reporter, 44 h; AID 651820; actives 3.4% (n = 340,000); note: potency is the fitted concentration of half-maximal effect; % is set by controls: 0 for no effect and ±100 for the full control effect
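Reporter virus HCVcc-Cre (~0.5 moi) infects cells exposed to compound; seeding density 1,000 cells/well with 4 h settling beforehand. Luminescence, 15 sec read, taken 44 h post-infection following a 15 min RT substrate incubation.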
Shiga toxin inh = blocks Shiga toxin action in Vero cells. actives 9.2% (n = 290,000). inhibition, % at 38.7 µM. AID 2315. Vero cells, Shiga toxin protein synthesis inhibition reporter; in the data active = inhibition mostly above about 28%, no sharp cut-off; inactive = mostly below about 43%; note: 0% is about no effect
Cycloheximide cs = counter-screen for Shiga toxin inhibitors: cycloheximide protein synthesis inhibition; cell reporter, cycloheximide protein synthesis inhibition counterscreen; max response, %; actives 12% (n = 300,000); in the data active = max response mostly above about 13%, no sharp cut-off; inactive = mostly below about 14%; note: read at 38.3 µM for the half of the compounds with a filed dose; 0% is about no effect
HCMV inh = inhibitors of human cytomegalovirus; activity change, negative = inhibition, % at 57.5 µM; HFF cells, HCMV-luciferase reporter, 72 h; hits give low values; actives 4.5% (n = 410,000); AID 1259415; in the data active = activity change below about -60%; inconclusive = no clear call, values can overlap the other calls; inactive = above about -39%; note: % is set by controls: 0 for no effect and ±100 for the full control effect
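Human foreskin fibroblasts infected with luciferase-reporter HCMV at MOI 1 PFU/cell, compounds at two doses. Luciferase measured 72 h post infection; normalized to buffer-only basal and Salinomycin (10uM) controls.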
Pf growth 96h = P. falciparum growth inhibition at 96 hours. AID 504834. actives 6.9% (n = 320,000). P. falciparum luciferase reporter growth, 96 h. Potency, µM (highest dose often 28.7 µM), inactives show at the top dose activity change, negative = inhibition, actives largely listed as inhibitors; note: potency is the fitted concentration of half-maximal effect; % is set by controls: 0 for no effect and ±100 for the full control effect
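Infected RBCs, 2% Hct / 0.05% parasitemia final; luciferase-reporter P. falciparum; cpd 96 h, 37 C, 5% CO2; luciferase detection reagent; luminescence.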
* = called active by the depositor; ? = inconclusive; / = no result given. Unless noted, calls come from the whole dose curve; as a rule, active = well fitted inhibition curve with a large enough effect; inconclusive = small, poorly fitted or top-dose-only effect, or another doubt; inactive = no such curve, though single readings can be large or run the other way.

SMILES	Pf growth 48h	HCV inh	Shiga toxin inh	Cycloheximide cs	HCMV inh	Pf growth 96h
Cc1ccc2oc(=O)c3cc(C(=O)N4CCN(C)CC4)sc3c2c1	23%	-19%	-5	1	-9	22%
CCc1ccc(CNC(=O)C2CCN(c3nnc(-n4c(C)ccc4C)s3)CC2)cc1	/	/	/	/	7	/
O=C(NCCCn1ccnc1)C(=O)Nc1ccccc1	24%	32%	28	16*	50	40%
CCOC(=O)c1sc2nc(C)nc(NCc3ccc(F)cc3)c2c1C	?	?	13	8	?	?
CSC1=NCCN1C(=O)c1cccs1	/	2%	26	-1	-22	13µM*
CC1(C)Nc2ccccc2C(=O)N1c1ccccc1	-13%	12%	/	19*	-6	-22%
COc1cccc(OCc2cc(C(=O)N3CCN(c4ccccc4OC)CC3)no2)c1	-23%	?	70*	29*	66	15%
C[C@@]12C(=O)Nc3ccc(Br)cc3C(=O)N1[C@H]1c3cc(Br)ccc3OC[C@@H]1[C@@H]2c1ccccc1	3.3µM*	?	/	/	?	3.3µM*
Cc1ccccc1Cn1nnc(-c2ccc(C(=O)O)cc2)n1	7%	6%	-2	-4	-13	17%
NS(=O)(=O)c1ccc(NC(=O)CCC(=O)O)cc1	-5%	/	/	/	116	-17%
S=C1NC[C@H](Cc2cccc3ccccc23)N1CC1CCCCC1	-27%	2.8µM*	-1	-1	-24	?
O=C(Nc1ccc(F)cc1F)c1cc(CN2CCOCC2)on1	/	/	/	/	36	/
O=C1CC(c2ccccc2)Sc2ccccc2N1Cc1ccc(F)cc1 (configuration not stated)	/	/	/	/	-30	/
CCCSc1ncc(Cl)c(C(=O)Nc2ccc(S(=O)(=O)N(C)c3ccccc3)cc2)n1	/	/	/	/	-35	/
O=C(Nc1nc2ccccc2[nH]1)c1cccc(Br)c1	-19%	?	82*	20*	48	-53%
COc1ccc(-c2nnc(SCCOc3cccc(C)c3)n2N)cc1	-3%	5%	-5	2	-11	/
CC(=O)Nc1ccc(S(=O)(=O)N2CCN(CC(O)COc3ccc4ccccc4c3)CC2)cc1 (configuration not stated)	?	-5%	-8	6	-87*	/
Cc1cc(C)cc(-n2c(-c3ccccc3)c(C)n3c4c(=O)n(C)c(=O)n(C)c4nc23)c1	/	/	/	/	0	/
O=C(Cn1cccc1C(=O)c1ccccc1)NCCC1=CCCCC1	-12%	-2%	9	-1	-64*	0%
COc1ccc(C(=S)N2CCOCC2)cc1OC(=O)c1ccc(C)cc1	-18%	2%	-10	-5	14	2.9µM*
Cc1cc(C(=O)COc2ccc(C#N)cc2)c(C)n1CC1CCCO1 (configuration not stated)	/	?	/	/	-29	/
O=C(NNC(=O)C1C2C=CC(C2)C1C(=O)O)c1ccccc1O (configuration not stated)	17%	24%	50*	17*	-12	-14%
Cc1nc(SCCC(=O)O)c2ccccc2n1	10%	-4%	-8	0	80	?
CCc1ccccc1NC(=O)c1oc(=O)c2ccccc2c1-c1ccccc1	/	/	/	/	-1	/
C(=N\Nc1nc2ccccc2[nH]1)/c1cccc2nccnc12	?	?	29	31*	-15	?
O=C(NCC1COc2ccccc2O1)c1ccc(Br)s1 (configuration not stated)	39%	-13%	108*	23*	29	39%
CCOc1ccccc1Nc1ncnc2ccccc12	7%	10µM*	12	-3	-17	-20%
COc1ccc(S(=O)(=O)CCC(=O)Nc2cccc(OC)c2)cc1	30%	/	12	6	/	?
[O-]/[N+](=C\c1cccc(Br)c1)c1ccccc1	82%	-2%	82*	44*	?	4%
COCCC1CCCCN1C(=O)c1cc(COc2cccc(C(C)=O)c2)on1 (configuration not stated)	-2%	?	76*	34*	34	5%

From PubChem BioAssay
